Out of some 360,000 compounds screened, about 2,300 (0.64%) were called active. The list comes from a sample in which actives are over-represented; it also holds similar structures and randomly drawn compounds. Unmarked numbers belong to inactive results.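 The calls were made as follows: active = compounds giving at least 50% protection of heart cells from peroxide-induced death in the single-dose screen, raw or plate-pattern-corrected value; inactive = the rest.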
Experiment: cardioprotection against H2O2-induced cell death, primary screen, uHTS, H9c2 cells, ATPLite luminescence (AID 588492);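 also: 0% = DMSO wells with peroxide and 100% = DMSO wells without peroxide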
Conditions: H9c2 cardiomyocytes, H2O2 injury protection, 2 h, at 20 µM, active compounds read high

SMILES | protection from H2O2 cell death
CC(C)c1cc(N=O)cc(C(C)C)c1O | -7%
O=Cc1c(N2CCN(c3cccc(Cl)c3)CC2)nc2ccccn2c1=O | 42.7%
O=C(COc1ccccc1F)Nc1nc(-c2ccccn2)cs1 | 60% (active)
CC(C)(C)C(=O)Nc1cccc(-c2ccc[nH]2)n1 | 5.3%
Cc1ccc(/C=N/NC(=O)CSc2nc3ccccc3o2)cc1 | -4.4%
CCN(CC)Cc1nc2sc(C)c(C)c2c(=O)[nH]1 | 12.4%
O=C(COC(=O)Cn1cnc2ccccc21)Nc1cccc2c1C(=O)c1ccccc1C2=O | 59.5% (active)
Oc1cc2c(cc1O)CN(C(=S)NCCc1ccc(Cl)cc1)CCC2 | 74.4% (active)
O=C(Nc1ccc(C(=O)O)cc1)/C(=C/c1ccc([N+](=O)[O-])cc1)NC(=O)c1ccccc1 | 4.6%
NC(=O)Cn1c(=O)oc2ccccc21 | 6.1%
CC(C)C1N=C2c3ccccc3N=C(SCC(=O)c3ccc(O)c(O)c3)N2C1=O (configuration not stated) | 96.8% (active)
c1ccc(C(=NNc2nc3ccccc3s2)c2ccccn2)cc1 | 51.5% (active)
CCOC(=O)c1ccc(N/C(=N/S(=O)(=O)c2ccccc2)c2ccccc2)cc1 | 1.3%
COC(=O)c1noc(C)c1-c1ccnn1C(=O)c1ccc(Cl)cc1 | 3.5%
Fc1ccc(-c2ccc(-c3nn4c(-c5ccco5)nnc4s3)o2)cc1 | 98.7% (active)
O=C(NCC(O)c1nc2ccccc2[nH]1)c1ccc(Br)cc1 (configuration not stated) | -3.3%
CCOc1cc(NS(=O)(=O)c2ccc(OC)cc2)c(OCC)cc1NC(C)=O | -4%
O=[N+]([O-])c1ccc2c(c1)C(N1CCOCC1)/C(=C/C1(O)CCCCC1)O2 (configuration not stated) | 1.3%
N#C/C(=C\c1ccc(-c2cccc([N+](=O)[O-])c2)o1)C(=O)NCCN1CCOCC1 | 55% (active)
N#Cc1ncc(C(F)(F)F)cc1Oc1cccnc1 | -0.3%
O=C(CN1C(=O)NC2(CCCCCCC2)C1=O)NCc1ccc(F)cc1 | -8.5%
O=C(Cn1cnc2ccccc21)Nc1ccccc1-c1ccccc1 | -5.3%
CC1(C(=O)OCC(=O)Nc2ncc(Cl)cc2Cl)CC1(Cl)Cl (configuration not stated) | -1.6%

SMILES | protection from H2O2 cell death
Cc1cccn2c(=O)nc(SCC(=O)NCc3ccccc3Cl)nc12 | -5.6%
CCN1CCN(C(c2cccnc2)c2cc(Cl)c3cccnc3c2O)CC1 (configuration not stated) | 64% (active)
CN(C)S(=O)(=O)c1ccc(NC(=O)COC(=O)c2n[nH]c3ccccc23)cc1 | -11.7%
CC1CCCCC1NC(=O)COc1ccc(C#N)cc1 (configuration not stated) | 7%
COc1ccc(NS(=O)(=O)c2ccc(C)c(C(=O)NCC(c3cccs3)N3CCOCC3)c2)cc1 (configuration not stated) | -1.3%
c1ccc(-c2cc(-c3nnc4sc(-c5ccccn5)nn34)[nH]n2)cc1 | 63.3% (active)
COc1ccc(CNC(=O)c2ccc(NS(=O)(=O)c3ccc4[nH]c(=O)[nH]c4c3)cc2)cc1OC | 0.1%
Cc1ccc(C)c(C(=O)COC(=O)Cn2[nH]c(=O)c3ccccc3c2=O)c1 | 82% (active)
Cc1ccc(NC(=O)c2sc3nc(N)c(C#N)cc3c2N)cc1 | -0.8%
CCCCC(=O)Nc1cc(C)c2c(=O)oc3ccccc3c2n1 | 77.7% (active)
CCOC(=O)N1CCN(C(=O)CN(C2CCCCC2)S(C)(=O)=O)CC1 | -2.2%
O=c1[nH]cnc2c1c(-c1ccccc1)cn2-c1ccc(F)cc1 | -5.8%
COc1cc(/C=N/NC(=O)c2cccnc2)ccc1OC(=O)c1cccc(Br)c1 | 27.2%
Cn1c2ccc(F)cc2c2nnc(NN)nc21 | 56.4% (active)
COC(=O)C1=C(C)NC(=O)/C1=C/c1ccc(CNS(=O)(=O)c2ccc(C)cc2)o1 | 2.9%
CCOc1ccc(OCC)c(NC(=O)CSc2nnc(Cn3cnc4ccccc43)n2C)c1 | -3.2%
COc1cc(OC)nc(N/N=C(\c2ccccc2)c2ccncc2)n1 | -2.9%
C/C(=N\NC(=O)c1cccc([N+](=O)[O-])c1)c1cccnc1 | 9.5%
Cc1nc(C)c(-c2nnc(-c3cccc(S(=O)(=O)N(C)C)c3)o2)cc1C(=O)NN | -1.4%
O=C(CCc1nnc(CCCCc2ccccc2)o1)NC(c1cccnc1)C(F)(F)F (configuration not stated) | 0.8%
CCOC(=O)CNC(=O)CSc1ccc2nnc(-c3cccnc3)n2n1 | -2.8%
COc1ccc(Cl)cc1NC(=O)CCS(=O)(=O)c1cc2c(cc1C)NC(=O)CO2 | 54.6% (active)
Cn1c2c(c(=O)n(C)c1=O)C1c3ccccc3OCC1C(C)(C)O2 (configuration not stated) | 11%

SMILES | protection from H2O2 cell death
Cc1nn(Cc2ccccc2Cl)c(C)c1NC(=O)Cn1nc([N+](=O)[O-])c(Cl)c1C | 15.4%
Cc1ccc(S(=O)(=O)N(C)C)cc1NC(=O)CN1c2cccc3cccc(c23)S1(=O)=O | 3.5%
CC(=O)Nc1cccc(-c2cc(NC(C)=O)c3ncc(-c4ccccc4)n3c2)c1 | 57.6% (active)
COc1ccc(C(=O)CSc2nnc(NC(=O)C3CC(=O)N(c4cccc(OC)c4)C3)s2)cc1 (configuration not stated) | -1.6%
COc1ccccc1NS(=O)(=O)c1ccc(C)c(C(=O)NNC(=O)c2csc(N3CCOCC3)n2)c1 | 8.3%
O=C(NN=Cc1ccccc1O)C(=O)NN=Cc1ccccc1O | 53.6% (active)
CN=c1scc(-c2cc(OC)ccc2OC)n1/N=C/c1c(C)[nH]c2ccccc12 | 0.4%
COC(=O)c1ccc2nc(-c3ccc(Cl)cc3)c(Cc3cccc(F)c3)n2c1 | -2.7%
O=C(CN1C(=O)c2cccnc2Oc2ccc(Cl)cc21)Nc1ccc(F)cc1 | 21.7%
CCn1cc(C(=O)N[C@@H](C)C(=O)NCCO)c(=O)c2cc3c(cc21)OCO3 | 3%
CC(Nc1ccccc1)c1cccnc1 (configuration not stated) | 4.3%
COc1cc(OC)c(C(=O)OC(C)C(=O)Nc2cc(C(F)(F)F)ccc2Cl)cc1OC (configuration not stated) | -5%
O=C(Nc1nnc(-c2ccccc2)o1)c1cccc(S(=O)(=O)N2CCOCC2)c1 | 10.2%
CC(OC(=O)CNC(=O)c1cccc(F)c1)C(=O)NC1CCCCC1C (configuration not stated) | 2%
COc1ccc(NC(=O)CN(C)C(=O)c2cc(C)oc2C)cc1 | -3.2%
O=C1NC[C@@H](c2ccccc2)OC(=O)[C@H](Cc2ccc(F)cc2)CC/C=C/C[C@H]1CC(=O)N(CCO)Cc1ccccc1 | 61.8% (active)
Cc1ccc(C)c(NC(=O)COC(=O)c2nn(C)c(=O)c3ccccc23)c1 | 7%
NC(=O)c1cc(-c2cccnc2)nc2ccc(Br)cc12 | 0.3%
O=C(Nc1nnc([C@H]2C[C@H](O)[C@@H](CO)O2)s1)c1cccc(Cl)c1 | 3%
O=C(NCCc1ccc(Cl)cc1)c1cccc(N2CCCC2=O)c1 | -1.2%
CC(C)=CCc1ccc(O)c(=O)cc1C(C)C | 54.2% (active)
CCN(CC)CCCN1C(=O)C(=O)/C(=C(/O)c2c(C)nc3ccccn23)C1c1ccc(C)o1 (configuration not stated) | 4.2%
Cc1ccc(C)c(NC(=O)CSc2nc3c(oc4ccccc43)c(=O)n2-c2ccccc2)c1 | -6.4%

SMILES | protection from H2O2 cell death
OC(c1cc(Cl)cc(Cl)c1)c1ncc(-c2ccccc2C(F)(F)F)[nH]1 (configuration not stated) | -8.9%
COc1ccc(C(O)c2nc(-c3ccc4c(c3)OCO4)cs2)cc1 (configuration not stated) | -5.3%
COc1cccc(-c2ccc(SCC(=O)N3CCN(c4ccccc4)CC3)nn2)c1 | 53.9% (active)
COC(=O)c1ccc(S(=O)(=O)NCc2ccccc2)n1C | -1.9%
Cn1nnnc1-c1cc(Cl)cc(Cl)c1 | -2.9%
COc1ccc2[nH]c(=O)c(CN(Cc3cccnc3)S(=O)(=O)c3ccccc3F)cc2c1 | 60.7% (active)
O=C(N/N=C/c1ccccc1O)/C(=C/c1ccccc1)CCO | 35.8%
Cc1oc(C(N)=O)cc1COc1ccc(C(N)=O)cc1 | -0.9%
COc1ccc(CSc2nnnn2-c2ccc(O)cc2)cc1F | -8.7%
O=c1cc(CN2CCN(S(=O)(=O)/C=C/c3ccccc3)CC2)c2ccc(O)cc2o1 | 24.9%
COc1ccc2c(c1)C(NS(=O)(=O)OCC(Cl)(Cl)Cl)CCC2 (configuration not stated) | -4.5%
Cc1ccc(C(=O)N(CC(=O)NC2CCCC2)c2ccc(F)cc2)s1 | -2.3%
Cc1ccc(OCCNC(=O)CCNS(=O)(=O)c2ccc(Br)cc2)cc1 | -2.6%
Cc1ccc2cc(/C=N/NC(=O)[C@@H]3CCCN3)c(Cl)nc2c1 | 14%
O=C(CCN1CCCCC1)Nc1ccc(F)c(F)c1 | 0.6%
O=C(CSc1ncn[nH]1)Nc1nc2c(F)c(F)c(F)cc2s1 | -1.5%
CCN(CC(=O)Nc1ccc2c(c1)OCO2)S(=O)(=O)c1ccccc1 | -7.6%
COc1ccc(S(=O)(=O)NCCc2cc3ccc(C)c(C)c3[nH]c2=O)cc1 | -9.7%
Cc1ccc(S(=O)(=O)Oc2ccc(/C=N/NC(=O)c3ccncc3)cc2)cc1 | 2.7%
COCc1c(C(=O)N/N=C\c2cccnc2)nnn1-c1nonc1N | -0.9%
Cc1ccc(S(=O)(=O)N2CCC(C(=O)N[C@@H](C)C(=O)NCCc3ccccc3)CC2)cc1 | 2%
CCCCCN(C(=O)NC(=O)Nc1ccccc1C)S(C)(=O)=O | -4.1%
COc1ccc(S(=O)(=O)NC(=O)C2(C)CCN2C(=O)COc2ccc(Cl)cc2)cc1 (configuration not stated) | 5.6%

— PubChem BioAssay AID588492 (Sanford-Burnham Center for Chemical Genomics, 2011)
